The whole screen tested about 320,000 compounds, of which about 480 (0.15%) were called active. Inconclusive results (about 1%) are left out. Rule as the data show it: active = inhibition above about 26% (passing the limit was not always enough); inconclusive = no clear call, values can overlap the other calls. The full list was thinned out, with actives kept by preference.

This assay deals with Histone deacetylase 3 (Homo sapiens) (UniProt O15379). In words: HDAC3 deacetylase inhibitors, primary screen, biochemical, fluorescence, cell-free homogeneous (AID 2718). Conditions: recombinant HDAC3, fluorogenic peptide/trypsin coupled, at 8.3 µM, stronger effect = higher value.
Histone deacetylase 3 (Homo sapiens), sequence (O15379 whole entry, looked up): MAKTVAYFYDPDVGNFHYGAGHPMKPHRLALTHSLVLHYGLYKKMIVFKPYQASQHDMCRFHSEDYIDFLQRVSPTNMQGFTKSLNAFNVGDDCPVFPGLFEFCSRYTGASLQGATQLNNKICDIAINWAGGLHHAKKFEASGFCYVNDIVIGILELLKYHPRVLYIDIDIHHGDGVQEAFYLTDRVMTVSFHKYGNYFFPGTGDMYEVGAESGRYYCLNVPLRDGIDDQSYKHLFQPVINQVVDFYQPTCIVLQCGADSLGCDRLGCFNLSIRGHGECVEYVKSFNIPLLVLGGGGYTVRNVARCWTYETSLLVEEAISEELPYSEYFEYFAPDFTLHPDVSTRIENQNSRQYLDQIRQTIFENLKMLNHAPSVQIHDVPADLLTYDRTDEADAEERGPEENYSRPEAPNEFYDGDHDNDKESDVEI
`CCCCCCC(=O)N(O)C1CC(=O)N(c2ccccc2)C1=O` (configuration not stated): the inhibition is 78.3% (active).

Regarding `C[C@H]1COC(=O)[C@H](CC(=O)OC(C)(C)C)C/C=C\C[C@@H](CC(=O)N[C@H](CO)Cc2ccccc2)C(=O)N1`, the inhibition is -4.05% (inactive).

As to `COc1cccc(NC(=O)C2C(c3ccccc3)C2(Cl)Cl)c1` (configuration not stated), the inhibition was 10.8% (inactive).

As to `Cc1cccc(C)c1Nc1nnc(SCC(=O)NCCCN2CCCC2=O)s1`, the inhibition is 0.701% (inactive).

Take `COc1cc(NC(=O)COC(=O)c2cc(S(=O)(=O)N3CCOCC3)ccc2F)cc(OC)c1`: the inhibition was -6.13% (inactive).

Consider `C=C(Br)CN1CCN(CC(=C)Br)CC1`, for which the inhibition was -3.73% (inactive).

Turning to `COc1ccc(CC(NC(C)=O)C(=O)N2CCN(C(=O)Nc3cccc(Cl)c3)CC2)cc1OC` (configuration not stated), the inhibition was 1.26% (inactive).

Consider `CC1(c2ccccc2)NC(=O)N(CC(=O)N2CC(=O)Nc3ccccc32)C1=O` (configuration not stated), for which the inhibition is -0.182% (inactive).

Take `COc1ccc(C(=O)n2nc(-c3ccc(C)cc3)nc2N)cc1OC`: the inhibition is 9.8% (inactive).

For the compound `COCC(C)n1c(SCC(=O)NC2CCCCC2C)nc2ccccc2c1=O` (configuration not stated), the inhibition was 0.838% (inactive).

With `S=c1[nH]nc2c3c4c(sc3ncn12)CCCC4`, the inhibition was 42.4% (active).

In the case of `CSc1ncccc1C(=O)NCC(c1ccco1)N1CCCCC1` (configuration not stated), the inhibition is -0.371% (inactive).

As for `CC1(C)CC(=O)C=C(c2ccc(Cl)c(C(F)(F)F)c2)C1`, the inhibition is 3.15% (inactive).

Turning to `O=C(C1=C[C@H](C2CC2)C[C@H](OCc2ccc(CO)cc2)O1)N1CCN(Cc2ccccc2)CC1`, the inhibition was -8.37% (inactive).

As for `COC(=O)c1c(CCl)noc1C(=O)NC(C)C`, the inhibition is -2.79% (inactive).

In the case of `COc1ccccc1-n1nnnc1SCC(=O)NC(=O)Cc1ccccc1`, the inhibition is -1.86% (inactive).

On to `CCCn1c(=O)c2c(C(F)(F)F)cc(-c3cccs3)nc2n(CCC)c1=O`, for which the inhibition is 1.67% (inactive).

For the compound `CN(C(=O)c1ccccc1)c1nccnc1C#N`, the inhibition is 2.83% (inactive).

Regarding `O=C(Cn1cnc2c(OCc3ccccc3)ncnc21)NCCCn1ccnc1`, the inhibition is -4.2% (inactive).

Take `CCCCCCCCCCOC(=O)Cn1c(COc2ccc(C)cc2)[n+](C)c2ccccc21`: the inhibition was 36.3% (active).

As for `Fc1ccc2cnc(-c3ccccc3)cc2c1`, the inhibition is -0.273% (inactive).

Consider `S=c1[nH]c2ccccc2c2ccccc12`, for which the inhibition is 2.2% (inactive).

Consider `C#CCOCCOCCOCCNc1nc(N2CCN(C(=O)CCCCCCCCCCNC(=O)[C@H](CCCCN)n3cc(C)nn3)CC2)nc(N2CCN(C(=O)CCCCCCCCCCNC(=O)[C@H](CO)n3cc(CCCSC)nn3)CC2)n1`, for which the inhibition was 17.4% (inactive).

For `CCOC(=O)c1nn(-c2ccccc2F)c2nc(Nc3ccccc3)cc(=O)n12`, the inhibition is 4.54% (inactive).

Consider `C=CCC[C@@H](Cc1ccc(F)cc1)C(=O)OC[C@H](Cc1c[nH]c2ccccc12)NC(=O)[C@@H](CC=C)CC(=O)N(CCO)Cc1ccccc1`, for which the inhibition was 41.9% (active).

Consider `C=CC[C@H](CC(=O)NCCO)C(=O)N[C@@H](COC(=O)[C@@H](CC=C)Cc1ccc(F)cc1)Cc1c[nH]c2ccccc12`, for which the inhibition is 9.77% (inactive).

Regarding `O=C1N(c2ccccc2)C(=Nc2ccccc2)SC12CC2`, the inhibition is 1.18% (inactive).

Turning to `C=C(C)COc1ccc(-c2ncncc2-c2ccc(OC)cc2)c(O)c1`, the inhibition is 4.53% (inactive).

Turning to `CCN1N=C(c2ccccc2)CCC1=O`, the inhibition was -1.92% (inactive).

In the case of `O=C(COc1ccc([N+](=O)[O-])cc1)Nc1ccc(N2CCCC2)cc1`, the inhibition is 54.5% (active).

For the compound `O=C(OCC(=O)N1CCCCCC1)c1ccc(Br)c(S(=O)(=O)N2CCOCC2)c1`, the inhibition was -0.213% (inactive).

Regarding `COc1ccc(OCC(=O)Nc2ccc(N3CCC(C)CC3)cc2)cc1`, the inhibition was 5.48% (inactive).

On to `COCCCNC(=S)N(CCN(C)C)Cc1cc2cc3c(cc2[nH]c1=O)OCCO3`, for which the inhibition was 54.7% (active).

With `CS(=O)(=O)c1ccc(Cl)c(NC(=O)COC(=O)c2cccc(S(=O)(=O)N3CCCC3)c2)c1`, the inhibition was 5.04% (inactive).

In the case of `COc1cc(CN2CCC(C(N)=O)CC2)ccc1OCc1ccccc1`, the inhibition was -3.96% (inactive).

Consider `O=C(COC(=O)c1ccc(Br)o1)NC12CC3CC(CC(C3)C1)C2`, for which the inhibition was -3.01% (inactive).

Take `CNC(=O)NC(=O)C(OC(=O)c1cccc(S(=O)(=O)N2CCCCC2)c1)c1ccccc1` (configuration not stated): the inhibition is 30.1% (active).

With `Cn1c(N)c(C(=O)COC(=O)c2ccc3ccccc3c2)c(=O)n(C)c1=O`, the inhibition is -3.95% (inactive).

Turning to `CCCN(CC1CC1)C(=O)COC(=O)c1ccc(C)cc1O`, the inhibition was -5.26% (inactive).

With `C=CC[C@@H](CC(=O)NCCO)C(=O)N[C@H](C)COC(=O)[C@@H](CC=C)CC(=O)OC(C)(C)C`, the inhibition is -0.677% (inactive).

`Cc1ccc(-c2nn(-c3ccccc3)cc2/C=C2\SC(=S)N(CCCCCC(=O)O)C2=O)o1`: the inhibition was 31.7% (active).

Consider `CC1Sc2ccc(C(=O)NCc3ccccc3Cl)cc2NC1=O` (configuration not stated), for which the inhibition was 3.12% (inactive).

`C=CCC[C@H](Cc1ccc(F)cc1)C(=O)OC[C@@H](NC(=O)[C@@H](CC=C)CC(=O)N[C@H](CO)Cc1ccccc1)C(C)(C)C`: the inhibition was 41.7% (active).

Take `Clc1cccc(Cl)c1Cn1nnc(-c2cccs2)n1`: the inhibition is -9.16% (inactive).

As to `O=C(Cc1ccccc1)Nc1c(Cl)ccc2nsnc12`, the inhibition was 2.55% (inactive).

For the compound `O=C(CCNC(=O)c1ccccc1)NN=Cc1ccc(Br)o1`, the inhibition was 4.25% (inactive).

With `COCCCNC(=O)CC1C[C@H](C(=O)N2CCCCC2)[C@@]2(CCc3ccccc3)c3[nH]c4ccccc4c3CCN2C1=O` (some centres not stated), the inhibition is -3.31% (inactive).

Usually inhibition stands for the change of the read-out against control, counted positive when it falls.
